This passage reports survival results from PubChem BioAssay AID463173 (ICCB-Longwood Screening Facility, Harvard Medical School, 2010).

The whole screen tested about 52,000 compounds, of which about 4,300 (8.3%) were called active. The entries come from a sample that favours actives as a whole. Values without a mark were called inactive. Rule as the data show it: active = survival mostly below about 52% (no sharp cut-off); inactive = mostly above about 56%.

The assay deals with DeltatarO mutant. As to the kind of experiment: growth inhibition of S. aureus wild type versus tarO mutant, primary screen, teichoic acid synthesis inhibitors, RN4220, OD600 (AID 463173). The note with it: OD600, 18 h, hits give low values, screened at 18.75 µg/mL (by protocol).
Consider `O=C(CN1C(=O)COc2ccc(S(=O)(=O)NC3CCCC3)cc21)NCc1ccccc1Cl`, for which the survival was 80%.

For `Cc1ccccc1NC(=O)Cn1c(=O)n(CCC(=O)NCc2ccc3c(c2)OCO3)c(=O)c2sccc21`, the survival is 150%.

As to `CCOC(=O)c1oc2c(c1C)-c1nn(Cc3cccc(Cl)c3)cc1CC2`, the survival was 53%.

Take `COc1ccc(-c2noc(CN(C(=O)c3ccc(C)cc3C)C(C)C)n2)cc1`: the survival was -3% (active).

Consider `Cc1nc2c(C(=O)NCCc3ccc(Cl)cc3)cnn2c(C)c1Cc1ccc(F)cc1`, for which the survival is 69%.

Consider `COc1cc(Cl)c(C)cc1NC(=O)Cn1ncc2c1-c1cc(C)ccc1OC2`, for which the survival was 58%.

As for `Cc1cccc(C(=O)Nc2c(-c3ccccc3)nc3cc(C)ccn23)c1`, the survival is 27% (active).

As to `O=C(c1cccs1)N1CCCC(c2nc3c(nnn3Cc3ccc(F)cc3)c(=O)[nH]2)C1` (configuration not stated), the survival is 101%.

`O=C(Nc1ccc2oc(-c3ccccc3F)nc2c1)c1ccccc1Cl`: the survival was 49% (active).

In the case of `COc1ccccc1CCNC(=O)c1ccc2c(c1)c(C)c(C)n2C`, the survival was 95%.

Take `CCOc1ccc(S(=O)(=O)NCCc2csc(-c3ccc(Cl)cc3)n2)cc1`: the survival was 91%.

Take `COc1ccc(-c2c3c(=O)n(C)c(=O)n(C)c3c3n2-c2ccccc2NC3c2ccccc2OC)cc1` (configuration not stated): the survival was 74%.

On to `CCCc1ccc(OCC(=O)Nc2sc3c(c2C(=O)OC)CCCCC3)cc1`, for which the survival was 38% (active).

Take `COc1ccc(CNC(=O)c2cc3ccccn3n2)c(OC)c1`: the survival is 71%.

On to `COc1ccc(-c2noc(=O)n2Cc2ccccc2)cc1`, for which the survival was 75%.

Take `COc1cccc(NC(=O)CCSc2nc(-c3ccco3)cc(C(F)(F)F)n2)c1`: the survival was 27% (active).

`CON(C)c1nc(OCCNC(=O)OCc2ccc(Cl)cc2Cl)nc(N(C)C)n1`: the survival is 76%.

As to `Cc1ccc(-c2nc3ccccc3n3c(-c4ccccc4)c4c(=O)n(C)c(=O)n(C)c4c23)cc1`, the survival is 97%.

Turning to `Cc1ccc(NS(=O)(=O)c2ccc3nc(-c4ccccc4)[nH]c3c2)cc1Cl`, the survival was 6% (active).

As for `CCOC(=O)c1ccc2c(c1)N(Cc1ccc(F)cc1Cl)C(=O)c1ccccc1S2(=O)=O`, the survival is 90%.

In the case of `COc1cc(OC)c(-c2cc(C(=O)NCc3ccc(F)cc3)c3c(-c4ccccc4)[nH]nc3n2)cc1OC`, the survival was 98%.

With `COc1ccc(-c2noc(-c3ccc(NCCc4ccccc4)c([N+](=O)[O-])c3)n2)cc1OC`, the survival is 57%.

For the molecule `Cc1cc(=O)[nH]c2nnc(SCC(=O)Nc3ccc(OC(F)(F)F)cc3)n12`, the survival is 74%.

As for `Cc1ccc(CCNC(=O)CCCn2c(=O)c3ccccc3n(CC(=O)Nc3cc(Cl)ccc3C)c2=O)cc1`, the survival was 116%.

Consider `CCn1cc(C(=O)O)c(=O)c2cc(F)c(N3CCN(C(=O)c4ccccc4F)CC3)cc21`, for which the survival is 3% (active).

As to `Cc1cc(=O)c2cc(C(=O)Nc3ccccc3C)ccc2[nH]1`, the survival is 84%.

With `CCOC(=O)c1cccc(NC(=O)CCNS(=O)(=O)c2cccc3nonc23)c1`, the survival was 46% (active).

As to `COc1ccc(NC(=O)c2oc3ccccc3c2NC(=O)c2cc3ccccc3o2)cc1`, the survival was 89%.

Regarding `Cc1ccc(-c2csc(=Nc3ccccc3)n2CCCO)cc1`, the survival is 5% (active).

With `CCN(CC)CCCNC(=O)c1cn(CC)c2ccc(S(=O)(=O)N3CCC(C)CC3)cc2c1=O`, the survival is 105%.

In the case of `CC(C)(C)NSc1nc2ccccc2s1`, the survival is 58% (active).

`COC(=O)c1cnn(-c2ccc(C(=O)Nc3ccc(C(C)=O)cc3)cc2)c1N`: the survival was 63%.

`COC(=O)CC1Oc2ccc(Cl)cc2-n2cc(-c3ccc(F)cc3)nc21` (configuration not stated): the survival is 90%.

Take `CCCc1cc(=O)oc2cc(C)c3c(C(C)(C)C)coc3c12`: the survival was 88%.

As for `CCn1c(C(=O)NCc2ccc(C)cc2)cc2sc(Cl)cc21`, the survival was 92%.

As to `COc1cc2c(cc1OC)C(COc1ccc3c(C)cc(=O)oc3c1)N(C(=O)Cc1ccc(F)cc1)CC2` (configuration not stated), the survival is 80%.

Consider `Cc1ccc(C(=O)Nc2nnc(S(=O)(=O)N3CCOCC3)s2)cc1`, for which the survival is 68%.

In the case of `O=C(C1CCCCC1)N(Cc1nc2sc3c(c2c(=O)[nH]1)CCCC3)Cc1cccs1`, the survival was 66%.

For `CCc1ccc2[nH]c(=O)c(CNC3CCCC3)cc2c1`, the survival was 86%.

`CC(=O)Nc1nonc1-c1nnc(SCC(=O)Nc2ccc(C)c(Cl)c2)n1C`: the survival was 60% (active).

Consider `COc1ccc(NC(=O)c2cc3c(=O)n(Cc4cccnc4)ccc3nc2C)c(OC)c1`, for which the survival is 83%.

Regarding `COc1ccc(C)cc1NC(=O)Nc1cc(C(=O)NCc2ccc(C)cc2)ccc1N1CCCC1`, the survival is 82%.

Take `Cc1ccc2oc(C(=O)Nc3cccc(-c4nc5ccccc5s4)c3)c(C)c2c1`: the survival was 55%.

Regarding `CCN(C(=O)CSc1nc2ccccc2nc1Cc1ccc(F)cc1)c1cccc(C)c1`, the survival is 86%.

Consider `Cn1cc(C(=O)Nc2ccc(C#N)cc2)c2ccccc2c1=O`, for which the survival was 63%.

Regarding `CCOC(=O)C(Cc1c[nH]c2ccccc12)NC(=O)COc1ccc(Cl)c(C)c1` (configuration not stated), the survival was 36% (active).

Take `CCS(=O)(=O)N1CC(=O)N(c2cc(C)cc(C)c2)C(C)(C(=O)NC2CCCCC2)C1` (configuration not stated): the survival is 92%.

For `CC(=O)c1cccc(NC(=O)Cn2c(-c3cncs3)nc3ccccc32)c1`, the survival is 67%.

Take `CCc1nc2sc3c(N4CCCCC4)ncnc3c2c2c1CCCC2`: the survival was 175%.

Consider `Cc1ccc(C)c(NC(=O)C(c2ccccc2)N2Cc3ccccc3C2=O)c1` (configuration not stated), for which the survival was 117%.

For `CCc1ccc(CNC(=O)C2CCN(C(=O)c3ccc(-n4c(C)cc5ccccc54)s3)CC2)cc1`, the survival was 70%.

For the molecule `Cc1ccccc1NC(=O)c1c(NC(=O)c2ccccc2F)sc2c1CCC(C)C2` (configuration not stated), the survival is 63%.

Consider `N#CC1=C(N)OC2=C(C(=O)CCC2)C1c1ccccc1C(F)(F)F` (configuration not stated), for which the survival was 78%.

In the case of `COc1ccccc1CCNC(=O)Cc1c(C)c2cc3c(C(C)(C)C)coc3c(C)c2oc1=O`, the survival is 101%.

`CCCN(C(=O)c1cc2c(=O)oc3ccccc3c2s1)c1cccc(Cl)c1`: the survival was 47%.

Regarding `O=C(Cc1ccccc1F)N1CCC(c2nc3c(nnn3Cc3ccc(F)cc3)c(=O)[nH]2)CC1`, the survival was 72%.

As to `COc1ccccc1C(=O)Nc1ccc(C(=O)OCc2cc(=O)n3c4c(sc3n2)CCCC4)cc1`, the survival was 37% (active).

Turning to `CCN(CC)S(=O)(=O)c1ccc2c(c1)N(CC(=O)NCCCN1CCN(c3cc(Cl)ccc3C)CC1)C(=O)CO2`, the survival was 53%.

Regarding `O=C(Nc1c(-c2ccc(F)cc2)nc2ccccn12)c1cccc(F)c1`, the survival is 146%.

In the case of `COc1ccc(CNc2nc(-c3ccc(Cl)cc3)nn2C(=O)c2ccccc2)cc1`, the survival is 36% (active).

In the case of `COc1ccc(CNC(=O)COCc2cc(-c3cccs3)on2)cc1`, the survival was 107%.

`COc1ccc(C2c3c(-c4c(C)cc(C)cc4O)n[nH]c3C(=O)N2Cc2ccco2)cc1` (configuration not stated): the survival is 0% (active).

As for `COc1ccc(-n2c(=O)c3c4c(sc3n(Cc3cc(C)ccc3C)c2=O)CN(C(C)=O)CC4)c(OC)c1`, the survival is 93%.

Consider `Cc1ccc(-n2c3nc(=O)n(C)c(=O)c-3cc3ccccc32)c(C)c1`, for which the survival was 99%.

Take `Nc1cc(=O)[nH]c(=S)n1-c1ccccc1`: the survival is 99%.

Regarding `CC1(c2ccc(Cl)cc2)NC(=O)CS1` (configuration not stated), the survival was 96%.

Regarding `NS(=O)(=O)c1ccc(CCNC(=O)Cn2c(=O)c3cccn3c3ccc(F)cc32)cc1`, the survival is 89%.

With `Cc1ccc(S(=O)(=O)c2nc(-c3ccccc3)oc2N2CCN(c3ccccc3)CC2)cc1`, the survival is 85%.

Take `COc1ccc(-c2cn3cccnc3n2)cc1NC(=O)Cc1ccccc1`: the survival was 82%.

Consider `COc1ccc(Nc2nc(N)nc(N)c2S(=O)(=O)c2ccccc2)cc1`, for which the survival was 78%.

As for `O=C(Nc1ccccc1[N+](=O)[O-])c1csnn1`, the survival is 73%.

As for `c1ccc(NCc2ccncc2)cc1`, the survival is 83%.

For the molecule `O=C(Nc1c(C(=O)Nc2ccc(F)cc2)oc2ccccc12)c1cc2ccccc2o1`, the survival was 47% (active).

Turning to `Cc1ccc[n+](Cc2cnc(C)nc2N)c1`, the survival was 83%.

`CCCCn1cc2c(c1-c1ccc(Br)cc1)c(=O)n(C)c(=O)n2C`: the survival was 58%.

On to `OCc1cnc(SCc2ccc(F)cc2)n1Cc1ccc(F)cc1`, for which the survival was 88%.

On to `COc1ccc(-n2c(SCC(=O)Nc3nnc(C)s3)nc3c([nH]c4ccccc43)c2=O)cc1`, for which the survival was 83%.

With `COc1ccc(OC)c(NC(=O)c2cc(S(=O)(=O)NCCc3ccc(Cl)cc3)ccc2F)c1`, the survival is 70%.

As to `Cc1ccc2c(c1)C(=O)C(=O)N2Cc1ccc(OC(C)C)cc1`, the survival was 120%.

Consider `Cc1cc(C(=O)N2CCN(c3ccccc3)CC2)c2c(C)nn(-c3cccc(F)c3)c2n1`, for which the survival was 91%.

Turning to `COc1cc2ccccc2cc1C(=O)Nc1ccc2oc(-c3cccc(C)c3)nc2c1`, the survival is 25% (active).

As for `COc1ccc(-c2nc(SCC(=O)Nc3ccccc3)c(-c3ccc(F)cc3)[nH]2)cc1OC`, the survival was 49%.

As to `CCOc1cccc(C(=O)Nc2ccc3oc(-c4ccncc4)nc3c2)c1`, the survival was 70%.

As for `CCOC(=O)C1CCCN(C(=O)c2[nH]c3ccccc3c2Sc2ccc(Cl)cc2)C1` (configuration not stated), the survival is 37% (active).

On to `O=C(Nc1nc2ccc(F)cc2s1)c1nc(S(=O)(=O)Cc2ccccc2)ncc1Cl`, for which the survival is 17% (active).

As for `Cc1ccccc1-c1nn2c(=O)cc(CN3CCN(C(=O)c4ccccc4Br)CC3)nc2s1`, the survival was 116%.

For the molecule `CC(C)Cc1nn2c(=O)cc(COC(=O)c3ccc4c(c3)OCO4)nc2s1`, the survival was 73%.

Take `COc1ccc2oc(=O)c(-c3nnc(-c4ccc(C)cc4)o3)cc2c1`: the survival is 138%.

With `CCc1ccc(NC(=O)CSc2nnc(C(C)C)n2CC)cc1`, the survival is 96%.

In the case of `O=C(Oc1c(Cl)cc(Cl)c2cccnc12)N1CCCCCC1`, the survival is 112%.

Take `COC(=O)c1ccccc1NC(=O)c1ccc(COc2ccccc2Cl)o1`: the survival was 63%.

For the molecule `Clc1cccc(-c2nnc(CN3CCN(c4ccccn4)CC3)o2)c1`, the survival is 82%.
